Test results reported in PubChem BioAssay (NCATS).
Records with an inconclusive call do not appear. The source made the active and inactive calls. Calls come from the whole dose curve; as a rule, active = well fitted inhibition curve with a large enough effect; inconclusive = small, poorly fitted or top-dose-only effect; inactive = flat fitted curve, though single readings scatter.

Legend:
CRL-7250 = normal cell line; experiment: Cytotoxic Profiling of Annotated Libraries Using Quantitative High-Throughput Screening (AID 1296008); settings: Five cell lines viability, CellTiter-Glo ATP luminescence, 48-72 h; max response: active compounds read low; for max response: % is set by controls: 0 for no effect and ±100 for the full control effect
Summary of the method: (§1)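 Compounds were pin-transferred onto cells and incubated 48 or 72 hr at 37 degree Celsius, 95% humidity. CellTiter-Glo was added, plates sat 10 min at room temperature, then ATP-coupled luminescence was imaged as the viability read-out.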

HEK293 = experiment: as above; settings: Five cell lines viability, CellTiter-Glo ATP luminescence, 48-72 h; max response: active compounds read low
Summary of the method: as §1

HaCat [1] = experiment: as above; settings: Five cell lines viability, CellTiter-Glo ATP luminescence, 48-72 h; max response: active compounds read low
Summary of the method: as §1

KB-3-1 = experiment: as above; settings: Five cell lines viability, CellTiter-Glo ATP luminescence, 48-72 h; max response: active compounds read low
Summary of the method: as §1

NIH3T3 = experiment: as above; settings: Five cell lines viability, CellTiter-Glo ATP luminescence, 48-72 h; max response: active compounds read low
Summary of the method: as §1

HACAT [2] = experiment: qHTS assay to identify novel small-molecules to repurpose for Merkel cell carcinoma treatment (AID 1296009); settings: MCC and control cell lines, CellTiter-Glo viability, 72 h; at 44.8 µM (top of the series) unless noted
Summary of the method: (§2)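 Viability readout: ATP luminescence (CellTiter-Glo) after 72 hr drug exposure at 37 degree celsius. Dose-response format was 8 points for NPC and 11 points for MIPE; data normalized to in-plate controls.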

HEK293T = experiment: as above; settings: MCC and control cell lines, CellTiter-Glo viability, 72 h; series mostly up to 44.8 µM
Summary of the method: as §2
Note: nearly all actives have a fitted effect of over 60% in size.

CC(=O)N1c2ccccc2C2(O)CC3C(=O)NC(CC(C)C)C(=O)N3C12 (stereo not drawn)
inactive: max response (CRL-7250) 1.79% | outcome (HEK293) | outcome (HaCat [1]) | max response (KB-3-1) 2.12% | max response (NIH3T3) 1.77% | outcome (HACAT [2]) | Potency (HEK293T)

CC1CCC2(C(=O)OC3OC(CO)C(O)C(O)C3O)CCC3(C(=O)O)C(=CCC4C5(C)CCC(OC6OC(C)C(O)C(O)C6O)C(C)(C)C5CCC43C)C2C1C (stereo not drawn)
inactive: max response (CRL-7250) 1.53% | outcome (HEK293) | outcome (HaCat [1]) | outcome (KB-3-1) | max response (NIH3T3) 4.68% | outcome (HACAT [2]) inactive [at 17.4 µM] | Potency (HEK293T)

CC(=O)OC1C=C(C(=O)O)C2(CO)CCC(C)C(C)(CCc3ccoc3)C2C1 (stereo not drawn)
inactive: max response (CRL-7250) -9.02% | outcome (HEK293) | outcome (HaCat [1]) | outcome (KB-3-1) | outcome (NIH3T3) | outcome (HACAT [2]) inactive [at 17.4 µM] | Potency (HEK293T)

OCCc1ccc(O[C@@H]2O[C@H](CO)[C@@H](O)[C@H](O)[C@H]2O)c(O)c1
inactive: max response (CRL-7250) 1.68% | outcome (HEK293) | outcome (HaCat [1]) | outcome (KB-3-1) | max response (NIH3T3) -4.15% | outcome (HACAT [2]) | Potency (HEK293T)

CC(=O)OC1C(O)C(C)=C(CCC(C)CC(=O)O)C2(C)CCCC(C)(C)C12 (stereo not drawn)
inactive: outcome (CRL-7250) | outcome (HEK293) | outcome (HaCat [1]) | max response (KB-3-1) 0.797% | outcome (NIH3T3) | outcome (HACAT [2]) | Potency (HEK293T)

Cc1cc(O)cc(Oc2cc(C)c(C(=O)O)c(O)c2)c1
inactive: max response (CRL-7250) -27.9% | outcome (HEK293) | outcome (HaCat [1]) | outcome (KB-3-1) | max response (NIH3T3) 4.83% | outcome (HACAT [2]) | Potency (HEK293T)

C=C[C@H]1[C@H](O[C@@H]2O[C@H](CO[C@@H]3OC[C@](O)(CO)[C@H]3O)[C@@H](O)[C@H](O)[C@H]2O)OC=C2C(=O)OCC[C@H]21
inactive: outcome (CRL-7250) | outcome (HEK293) | outcome (HaCat [1]) | outcome (KB-3-1) | outcome (NIH3T3) | outcome (HACAT [2]) inactive [at 17.4 µM] | Potency (HEK293T)

CCn1nnnc1NCc1ccc(C(C)C)cc1
inactive: outcome (CRL-7250) | outcome (HEK293) | outcome (HaCat [1]) | max response (KB-3-1) 2.69% | outcome (NIH3T3) | outcome (HACAT [2]) | Potency (HEK293T)

CC1CCC2(NC1)OC1C(=O)C3C4CCC5CC(O[C@@H]6O[C@H](CO)[C@@H](O)[C@H](O)[C@H]6O[C@@H]6O[C@@H](C)[C@H](O)[C@@H](O)[C@H]6O)CCC5(C)C4CCC3(C)C1C2C (stereo partly drawn)
inactive: outcome (CRL-7250) | outcome (HEK293) | outcome (HaCat [1]) | max response (KB-3-1) -4.49% | max response (NIH3T3) -2.88% | outcome (HACAT [2]) inactive [at 17.4 µM] | Potency (HEK293T)

C=C[C@@]1(C)CC(=O)C2[C@](C)(O1)[C@@H](OC(C)=O)[C@@H](O)[C@H]1C(C)(C)CCC[C@]21C (stereo partly drawn)
inactive: max response (CRL-7250) -2.88% | outcome (HEK293) | outcome (HaCat [1]) | max response (KB-3-1) 7.42% | outcome (NIH3T3) | outcome (HACAT [2]) inactive [at 9.27 µM] | outcome (HEK293T) inactive [at 9.27 µM]

CC1=C(C)C(=O)OC(C(C)C2C(O)CC3C4C5OC5C5(O)CC(OC6OC(CO)C(O)C(O)C6O)CC(O)C5(C)C4CCC32C)C1 (stereo not drawn)
inactive: outcome (CRL-7250) | outcome (HEK293) | outcome (HaCat [1]) | max response (KB-3-1) 0.502% | max response (NIH3T3) -0.676% | outcome (HACAT [2]) inactive [at 17.4 µM] | Potency (HEK293T)

COC(=O)C1=CO[C@@H](O[C@@H]2O[C@H](COC(=O)/C=C/c3cc(OC)c(O)c(OC)c3)[C@@H](O)[C@H](O)[C@H]2O)[C@@H]2C(CO)=CC[C@H]12
inactive: max response (CRL-7250) -6.59% | outcome (HEK293) | outcome (HaCat [1]) | max response (KB-3-1) 1.62% | max response (NIH3T3) 0.53% | outcome (HACAT [2]) inactive [at 17.4 µM] | Potency (HEK293T)

Cc1nnc(C(C)C)n1C1CC2CCC(C1)N2CC[C@H](NC(=O)C1CCC(F)(F)CC1)c1ccccc1 (stereo partly drawn)
inactive: outcome (CRL-7250) | outcome (HEK293) | outcome (HaCat [1]) | max response (KB-3-1) -4.91% | outcome (NIH3T3) | outcome (HACAT [2]) | Potency (HEK293T)

C/C=C/C1=CC2=C(CO1)C(=O)[C@](C)(O)[C@H](OC(=O)c1c(O)cc(OC)c(O)c1C)C2
inactive: max response (CRL-7250) 2.48% | outcome (HEK293) | outcome (HaCat [1]) | outcome (KB-3-1) | outcome (NIH3T3) | outcome (HACAT [2]) inactive [at 17.4 µM] | Potency (HEK293T)

C=C(C(=O)O)C1CCC(C)C2CCC(=O)OC2(C)C1 (stereo not drawn)
inactive: max response (CRL-7250) 4.24% | outcome (HEK293) | outcome (HaCat [1]) | max response (KB-3-1) 6.53% | max response (NIH3T3) 0.163% | outcome (HACAT [2]) | Potency (HEK293T)

COC1CCCC/C(C)=C/C2C=C(C)C(C)C3C(CC(C)C)NC(=O)C23C(=O)C1 (stereo not drawn)
inactive: outcome (CRL-7250) | outcome (HEK293) | outcome (HaCat [1]) | max response (KB-3-1) 5.18% | outcome (NIH3T3) | outcome (HACAT [2]) inactive [at 17.4 µM] | Potency (HEK293T)

NC(Cc1c[nH]c2ccccc12)C(=O)NC(CCC(=O)O)C(=O)O (stereo not drawn)
inactive: outcome (CRL-7250) | outcome (HEK293) | outcome (HaCat [1]) | max response (KB-3-1) 5.6% | max response (NIH3T3) 1.77% | outcome (HACAT [2]) | Potency (HEK293T)

C=C1CC[C@H]2[C@@H](/C=C(\C)C(=O)[C@@]3(OC(C)=O)C[C@H](C)[C@H](OC(C)=O)[C@@H]3[C@H]1OC(C)=O)C2(C)C
inactive: outcome (CRL-7250) | outcome (HEK293) | outcome (HaCat [1]) | outcome (KB-3-1) | outcome (NIH3T3) | outcome (HACAT [2]) inactive [at 17.4 µM] | Potency (HEK293T)

CC(C)C1=CC2=CCC3[C@](C)(CCC[C@@]3(C)C(=O)O)C2CC1O (stereo partly drawn)
inactive: max response (CRL-7250) -2.15% | outcome (HEK293) | outcome (HaCat [1]) | outcome (KB-3-1) | outcome (NIH3T3) | outcome (HACAT [2]) | Potency (HEK293T)

COc1ccc(C(=O)O[C@H]2CC(C)=CC[C@@]3(C)[C@@H](OC(C)=O)C[C@@](O)(C(C)C)[C@H]23)cc1
inactive: max response (CRL-7250) -4.18% | outcome (HEK293) | outcome (HaCat [1]) | max response (KB-3-1) 7.38% | outcome (NIH3T3) | outcome (HACAT [2]) inactive [at 17.4 µM] | Potency (HEK293T)

CC(=O)N[C@H]1CCN(c2ccc(C3=NOC(CN[S+](=O)([O-])C(C)C)C3)cc2F)C1 (stereo partly drawn)
inactive: max response (CRL-7250) 3.89% | outcome (HEK293) | outcome (HaCat [1]) | max response (KB-3-1) -0.511% | outcome (NIH3T3) | outcome (HACAT [2]) | Potency (HEK293T)

COc1cc(/C=C/C(=O)OC2CC(C)=C(C(=O)O)/C2=C/CO[C@@H]2O[C@H](CO)[C@@H](O)[C@H](O)[C@H]2O)ccc1O (stereo partly drawn)
inactive: max response (CRL-7250) 4.12% | outcome (HEK293) | outcome (HaCat [1]) | outcome (KB-3-1) | outcome (NIH3T3) | outcome (HACAT [2]) inactive [at 17.4 µM] | Potency (HEK293T)

CCc1cc2c(=O)c(-c3nc4ccccc4s3)coc2c(CN2CCCCC2)c1O
inactive: max response (CRL-7250) 0.116% | outcome (HEK293) | outcome (HaCat [1]) | max response (KB-3-1) -10.9% | max response (NIH3T3) 2.93% | outcome (HACAT [2]) inactive [at 17.4 µM] | Potency (HEK293T)

COc1ccc([C@H]2Cc3cccc(O)c3C(=O)O2)cc1
inactive: max response (CRL-7250) -7.43% | outcome (HEK293) | outcome (HaCat [1]) | max response (KB-3-1) 9.62% | outcome (NIH3T3) | outcome (HACAT [2]) | Potency (HEK293T)
